# HCMV antiviral = qHTS Assay for inhibitors of the human cytomegalovirus (HCMV) | HFF cells, HCMV-luciferase reporter, 72 h; active compounds read low | activity change, negative = inhibition, % at 57.5 µM | hit rate 4.5% among 410,000 | AID 1259415, 2018; in the data active = activity change below about -60%; inconclusive = no clear call, values can overlap the other calls; inactive = above about -39%
#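 Two-dose cell screen: HFF monolayers treated with compounds and infected with luciferase-expressing HCMV at 1 PFU/cell, 72 h at 37C, then lysed for luciferase measurement.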
# FMDV antiviral = High Throughput Screening for Foot and Mouth Disease Virus Antivirals; FMDV antiviral cell-based qHTS; Potency, µM (top dose mostly 57.9 µM), for inactives: at the highest dose activity change, negative = inhibition, most hits filed as inhibitors; hit rate 1.2% among 410,000; AID 1159524, 2015; calls by dose curve; tested in HEK293T cells; note: read-out not given here; potency is the fitted concentration of half-maximal effect; nearly all actives have a fitted effect of over 45% in size
# Vaccinia mCherry = qHTS for Stage-Specific Inhibitors of Vaccinia Orthopoxvirus: mCherry Reporter Primary qHTS; Vaccinia virus mCherry reporter infection, fluorescence; Potency, µM (doses to about 36.5 µM), for inactives: at the highest dose activity change, negative = inhibition, hits mostly inhibitors; hit rate 0.63% among 310,000; calls by dose curve; tested in A549 cells; note: potency is the fitted concentration of half-maximal effect; nearly all actives have a fitted effect of over 35% in size
# HCV inh = qHTS Assay for Inhibitors of Hepatitis C Virus (HCV) | Huh7.5.1 HCVcc-Cre infection, luciferase reporter, 44 h | Potency, µM (series often up to 41.8 µM), for the others: at the top dose activity change, negative = inhibition, actives largely listed as inhibitors | hit rate 3.4% among 340,000 | AID 651820, 2012; note: potency is the fitted concentration of half-maximal effect
#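 Whole-lifecycle infectious HCVcc-Cre system; cells 1,000/well, compound then virus (~0.5 moi) added 4 h after plating, 44 h culture. Luciferase read 15 sec following 15 min substrate incubation, room temp.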
# Sm TGR inh = qHTS Assay for the Inhibitors of Schistosoma Mansoni Peroxiredoxins; Potency, µM (doses to about 114 µM), inactives show at the top dose activity change, negative = inhibition, usual class: inhibitors; hit rate 3% among 360,000; purified TGR, DTNB reduction, TNB absorbance 405 nm; Schistosoma mansoni thioredoxin glutathione reductase (TGR), Q962Y6; note: potency is the fitted concentration of half-maximal effect; nearly all actives have a fitted effect of over 60% in size
#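 First, TGR (20 nM dispensed) and NADPH were mixed with compound. Second, a 15 min room-temperature incubation followed. Third, further NADPH and then DTNB were added to start the reaction. Finally, TNB absorbance was monitored kinetically.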
# Vaccinia Venus = qHTS for Stage-Specific Inhibitors of Vaccinia Orthopoxvirus: Venus Reporter Primary qHTS | Vaccinia virus Venus reporter expression, fluorescence | AID 720580, 2013 | hit rate 0.46% among 330,000 | Potency, µM (titrated, usually from 36.5 µM), for inactives: at the top dose activity change, negative = inhibition, most hits filed as inhibitors; calls by dose curve; tested in A549 cells; note: potency is the fitted concentration of half-maximal effect; nearly all actives have a fitted effect of over 30% in size
# Active calls of the source: *; i = inactive; ? = inconclusive; / = not tested or not shown. This is a sample that favours compounds with a hit; in the whole collection about 9.3% have one here. Unless noted, calls come from the whole dose curve; as a rule, active = well fitted curve in the direction sought with a large enough effect; inconclusive = small, poorly fitted or top-dose-only effect, or another doubt; inactive = no such curve, though single readings can be large; an effect the other way counts as inactive or inconclusive. % is set by controls: 0 for no effect and ±100 for the full control effect.
SMILES,HCMV antiviral,FMDV antiviral,Vaccinia mCherry,HCV inh,Sm TGR inh,Vaccinia Venus
COC(=O)c1ccccc1NC(=O)COc1ccc(S(=O)(=O)N2CCCC2)cc1C,51,7%,i,?,4%,-7%
O=C(COC(=O)CCSc1ccccc1)NCc1ccccc1Cl,12,13%,i,11%,0%,-18%
CN(C)C1C(=O)C(C(N)=O)=C(O)C2(O)C(=O)C3=C(O)c4c(O)cccc4C(C)(O)C3C(O)C12 (stereo not given),53,-16%,-14%,5%,32µM*,-14%
Nc1c(C(=O)NCCN2CCOCC2)c2nc3ccccc3nc2n1-c1ccc2c(c1)OCO2,?,/,-10%,2%,5%,-14%
O=C(N/N=C\C=C\c1ccc([N+](=O)[O-])o1)c1cccs1,-65*,2%,10µM*,?,10µM*,?
NC(=O)COC(=O)c1cc(=O)[nH]c2ccccc12,-34,14%,-7%,10µM*,16%,1%
Cc1ccc(-c2csc3nnc(SCC(=O)NCc4ccc5c(c4)OCO5)n23)cc1,-16,-25%,/,6.3µM*,-4%,/
CNC(=O)C1=C(C)n2c(nc3ccccc32)NC1c1ccc(OC)cc1 (stereo not given),42,30%,-7%,25%,-10%,-10%
COc1ccc2[nH]c(=O)c(CN(CCO)S(=O)(=O)c3c(C)ccc4nsnc34)cc2c1,-3,-12%,/,11%,22%,/
O=C(Nc1cc(F)ccc1F)C1CCCN(c2ncnc3c2nc2n3CCCCC2)C1 (stereo not given),-39,-28%,/,?,90%,/
CCCC1c2ccc(C)n2CCN1C(=O)Nc1ccc(F)cc1 (stereo not given),8,-5%,/,-1%,20µM*,-4%
CSC1=NC(C)(C)C=C(/C=C/c2ccc(Cl)cc2Cl)N1,-87*,?,-26%,?,20µM*,-6%
O=[N+]([O-])/C(C(=C(Cl)Cl)N1CCN(Cc2ccccc2)CC1)=C1\NCCN1Cc1ccc(Cl)nc1,-14,12%,10µM*,-3%,-19%,?
CCCc1c(C(=O)N/N=C/c2sccc2C)nnn1-c1nonc1N,?,3%,/,-23%,2%,/
Cn1cc(CNCc2cn[nH]c2-c2ccc(F)cc2)c(-c2ccc3c(c2)OCCO3)n1,-28,-2%,/,2%,-16%,/
O=C(N/C(C(=O)N1CCOCC1)=C(\Sc1ncccn1)c1ccccc1)c1ccccc1,20,-28%,-11%,11%,40µM*,1%
CN(C)c1nc(N/N=C\c2ccc(Cl)c([N+](=O)[O-])c2)nc(Nc2ccc(F)cc2)n1,39,?,-14%,22µM*,/,-6%
COCCC(=O)N1CCCC(C(=O)c2ccc(C(F)(F)F)cc2)C1 (stereo not given),124,10%,-1%,8%,-1%,-3%
COc1ccc2[nH]c3c(c2c1)CCN=C3C,-92*,-7%,i,2.8µM*,-19%,-21%
Cc1c(Cl)cccc1NC(=O)CN1C(=O)C(C)N=C(c2ccccc2)c2ccccc21 (stereo not given),-27,-10%,-11%,/,3%,-8%
COc1ccc(Nc2nc(Nc3ccc(OC)cc3OC)nc(N3CCN(C)CC3)n2)c(OC)c1,14,?,-19%,1µM*,5%,-13%
Cc1c2cnn(CC(=O)NCc3ccccc3)c(=O)c2c(C)n1Cc1cccc(Cl)c1,-9,?,-20%,/,1%,-13%
O=C(OCCNc1nc(-c2ccccc2)nc2ccccc12)c1ccncc1,?,-29%,/,16µM*,/,/
COc1cccc(N2CCN(CC(=O)Nc3ccccc3C(=O)NCc3ccccc3)CC2)c1,-24,?,/,?,-5%,/
O=C(CCCCn1cnc2c(=S)nc[nH]c21)Nc1ccc(C(=O)O)c(O)c1,-73*,-11%,-13%,5%,/,-2%
SMILES,HCMV antiviral,FMDV antiviral,Vaccinia mCherry,HCV inh,Sm TGR inh,Vaccinia Venus
CNC(=O)NC(=O)COC(=O)c1cccc(S(=O)(=O)N2CC3(C)CC2CC(C)(C)C3)c1 (stereo not given),-13,-16%,-19%,?,-3%,-2%
O=C(O)CSc1nc(-c2cccs2)cc(C(F)(F)F)n1,-19,-14%,6%,-22%,/,6%
CC(C)Oc1ccc(CN2CCC(n3nccc3NC(=O)C3CC3)CC2)cc1,-70*,-1%,i,8%,40%,-16%
C/C(CC(=O)Nc1cc(C)ccn1)=N\NC(=O)c1cccc(C)c1O,-98*,51%,?,?,4%,-30%
COc1ccc(-c2cc(C(C)=O)c(C)n2CCC(=O)Nc2cc(Cl)ccc2C)cc1,0,-9%,-11%,/,-2%,-6%
CC(=O)N1N=C(c2c(-c3ccccc3)c3cc(C)ccc3[nH]c2=O)CC1c1ccco1 (stereo not given),-38,0%,?,?,-26%,-26%
COC(=O)C1=C(c2ccccc2OCc2ccccc2)C[C@@H]2CC[C@H]1N2C(=O)NCc1ccc(F)cc1,-34,-29%,0%,7.1µM*,-2%,?
COc1ccc(-c2csc(N3CCN(c4cc(C)nc5ccccc45)CC3)n2)cc1OC,-112*,0%,?,2.8µM*,/,-6%
Cc1ccc(-c2cc(C(=O)Nc3cc(C)ccc3C)[nH]n2)c(O)c1,-14,14%,?,-5%,-3%,?
CCCS(=O)(=O)c1snnc1C,-72*,-17%,-6%,23%,-13%,0%
O=C(CCN1C(=O)/C(=C/c2cccs2)SC1=S)Nc1ccc(C(=O)O)c(O)c1,?,10%,/,6%,0%,/
CCN(CC(=O)Nc1ccc(NC(C)=O)cc1)C(=O)CSCC(=O)Nc1ccc(C)cc1,11,5%,i,8%,-2%,-8%
Cc1cc(-c2nc(C)c(C(=O)NNS(=O)(=O)c3ccccc3)s2)no1,41,2%,/,20%,1%,/
CCOC(=O)c1c(-c2ccccc2)oc2ccc(OC(C)=O)cc12,8,/,?,11µM*,-17%,-24%
CC(=O)c1ccccc1OCC(O)CN1CCN(CCN2C(=O)c3cccc4cccc(c34)C2=O)CC1 (stereo not given),-65*,28µM*,-21%,10µM*,-2%,?
CSc1ccc(C2c3[nH]c4ccccc4c3CCN2C(=O)CCC2CCCC2)cc1 (stereo not given),-78*,-6%,-9%,/,-2%,8%
CCCC(=O)c1ccc(-c2ccccc2)cc1,9,32%,/,8%,-17%,-12%
O=C(NC(=S)NNS(=O)(=O)c1ccccc1)c1ccccc1[N+](=O)[O-],-17,-23%,i,43%,28µM*,-2%
O=C(CSc1nnc2ccccn12)NCc1ccc2c(c1)OCO2,-79*,13%,/,13%,3%,/
COc1cccc(C(=O)N2[C@H](COCc3ccccc3)C=CS2(=O)=O)c1,-11,0%,26%,/,/,1%
CC(C)c1c(C(=O)N/N=C/c2ccoc2)nnn1-c1nonc1N,-16,31%,/,-26%,1%,/

# High-throughput results as filed in PubChem BioAssay.
